Experimental data: the supplement of paper PMC10646978
± gives the standard deviation.

What was measured:
Settings in all cases: modulator concentration 10 µM
[1] = system: RAW-Dual (murine macrophage reporter line); assay: NF-kB reporter (SEAP) activity fold change vs agonist alone; higher = enhanced NF-kB activity
Method in brief: (§1)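 RAW-Dual murine macrophage reporter cells were seeded at 50 000 per well in 384-well plates and pre-incubated 1 hour at 37 °C with compound pin-transferred to 10 μM final. After 1 hour, a PRR agonist was added and cells incubated overnight. Supernatant NF-κB (SEAP, QUANTI-Blue, 620 nm absorbance) and IRF (Lucia luciferase, QUANTI-Luc, luminescence) signals were divided by the mean agonist-only control on the same plate to give fold change. Two replicate plates were averaged, with errors by propagation.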

[2] = system: RAW-Dual (murine macrophage reporter line); assay: IRF reporter (Lucia luciferase) activity fold change vs agonist alone; higher = enhanced IRF activity
Method in brief: as §1

[3] = system: RAW-Dual (murine macrophage reporter line); assay: viability score (confluency relative to resting cells, overnight) (fraction); higher = more viable, active = viable (0.7 or more)
Method in brief: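 RAW-Dual macrophages in 384-well plates were incubated overnight with compound, final concentration 10 μM. Confluency images from IncuCyte were processed in IncuCyte software into two masks covering all imaged wells. The viability score is each well's confluency relative to resting cells, and a compound met the cutoff when both masks exceeded 70% of resting cells.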

[4] = agonist: CpG ODN 1826 0.5 ug/mL

Compound	NF-kB reporter [1, 4]	NF-kB reporter ([1]; agonist: LPS 0.1 ug/mL)	NF-kB reporter ([1]; agonist: MPLA […])	IRF reporter ([2]; agonist: 3'3'-cGAMP 10 ug/mL)	IRF reporter ([2]; agonist: LPS 0.1 ug/mL)	IRF reporter ([2]; agonist: MPLA […])	viability score [3]
Cc1cccc(Oc2ccc(NC(=O)c3ccco3)cc2)c1C	0.683 ± 0.049	0.992 ± 0.12	1.12 ± 0.049	0.483 ± 0.054	0.965 ± 0.085	1.44 ± 0.22	0.991 (active)
C[C@@H](O[C@H]1OCCN(Cc2n[nH]c(=O)[nH]2)[C@H]1c1ccc(F)cc1)c1cc(C(F)(F)F)cc(C(F)(F)F)c1	0.545 ± 0.086	0.634 ± 0.031	0.806 ± 0.073	0.961 ± 0.045	1.29 ± 0.084	1.04 ± 0.09	1.02 (active)
CN1CCN(c2ccc(-c3cccc(NC(=O)c4ccc5ccccc5c4)c3)nn2)CC1	0.162 ± 0.0099	0.745 ± 0.15	0.301 ± 0.11	0.664 ± 0.041	1.88 ± 0.75	1.85 ± 0.26	0.171 (inactive)
COc1ccccc1N1CCN(CCCNc2cc(=O)n(C)c(=O)n2C)CC1.Cl	1.2 ± 0.3	1.08 ± 0.34	0.954 ± 0.085	0.959 ± 0.029	1.21 ± 0.4	1.12 ± 0.092	0.996 (active)
COC(=O)C1=C(C)N(C)C(C)=C(C(=O)OC)C1c1ccc(-c2ccccc2)cc1	0.873 ± 0.069	0.943 ± 0.057	0.939 ± 0.06	0.989 ± 0.03	1.06 ± 0.16	0.905 ± 0.19	1 (active)
O=C(Nc1nc2ccccc2n1CCN1CCOCC1)C1CCCCC1	1.03 ± 0.1	1 ± 0.088	0.933 ± 0.068	1.03 ± 0.039	1.55 ± 0.27	1.07 ± 0.12	1.02 (active)
CC(COc1ccccc1)N(CCCl)Cc1ccccc1.Cl (configuration not stated)	0.328 ± 0.025	0.177 ± 0.015	0.355 ± 0.012	0.053 ± 0.0051	0.0504 ± 0.0018	0.0594 ± 0.011	0.186 (inactive)
O=C(O)CCC(=O)Nc1ccc(Br)cn1	1.17 ± 0.098	1.02 ± 0.066	1.02 ± 0.04	1.02 ± 0.19	1.12 ± 0.14	0.938 ± 0.27	0.997 (active)
O=C(CCc1ccc(O)cc1)c1c(O)cc(O)cc1OC1OC(CO)C(O)C(O)C1O (configuration not stated)	1.37 ± 0.33	0.943 ± 0.047	0.963 ± 0.072	0.961 ± 0.066	0.98 ± 0.18	1.02 ± 0.14	1.01 (active)
CC(C)(C(=O)c1cccnc1)c1cccnc1 [Prestw-904]	1.05 ± 0.092	0.894 ± 0.073	0.939 ± 0.057	0.995 ± 0.054	0.956 ± 0.12	0.901 ± 0.23	0.997 (active)
O=C(Nc1ccc(F)c(F)c1)c1ccnc(OCC2CCOCC2)c1	1.15 ± 0.07	0.969 ± 0.084	0.908 ± 0.046	0.856 ± 0.051	1.16 ± 0.14	1.26 ± 0.36	0.995 (active)
Cc1nccn1CC1CCc2c(c3ccccc3n2C)C1=O.Cl (configuration not stated)	0.82 ± 0.2	0.909 ± 0.28	0.84 ± 0.047	0.889 ± 0.051	1.19 ± 0.23	1.22 ± 0.33	0.638 (inactive)
CC(C)Sc1ccc(CC(=O)Nc2cnoc2)cc1	0.869 ± 0.044	1.01 ± 0.09	1.15 ± 0.095	0.848 ± 0.051	1.01 ± 0.24	1.1 ± 0.4	0.912 (active)
CC(=O)Nc1ccc(NC(=O)COc2ccc(Br)c(C)c2)cc1	0.902 ± 0.15	1.09 ± 0.097	0.95 ± 0.087	0.997 ± 0.026	1.27 ± 0.36	1.22 ± 0.17	1.01 (active)
CCOc1ccccc1NC(=O)Nc1ccc2c(c1)CCC(=O)N2C	1.91 ± 0.14	1.41 ± 0.11	0.99 ± 0.057	0.404 ± 0.025	0.282 ± 0.032	0.389 ± 0.079	0.933 (active)
COc1cc(C=C2SC(=S)NC2=O)ccc1OCCC(C)C	0.847 ± 0.074	0.969 ± 0.049	1.09 ± 0.11	1.03 ± 0.047	1.43 ± 0.12	1.61 ± 0.2	1 (active)
CN(C)CCOC(C)(c1ccccc1)c1ccccn1.O=C(O)CCC(=O)O (configuration not stated)	0.876 ± 0.12	1.25 ± 0.39	0.954 ± 0.067	0.862 ± 0.029	1.41 ± 0.33	1.16 ± 0.15	1 (active)
NC(=O)c1c(NC(=O)CN2C(=O)C(=Cc3ccc(Cl)cc3Cl)SC2=S)sc2c1CCCC2	0.936 ± 0.081	1.07 ± 0.067	0.885 ± 0.058	0.841 ± 0.028	1.23 ± 0.092	1.03 ± 0.29	0.997 (active)
CCCCCCOc1ccc(OC(=O)c2ccc(OC)cc2)cc1	0.826 ± 0.073	0.856 ± 0.072	0.913 ± 0.089	0.95 ± 0.037	1.37 ± 0.21	1.62 ± 0.26	1.04 (active)
O=C(Nc1ccc(S(=O)(=O)Nc2ccc(F)cc2)cc1)C(F)(F)F	0.992 ± 0.11	1.03 ± 0.069	0.93 ± 0.061	1.12 ± 0.027	1.37 ± 0.22	1.14 ± 0.098	1.01 (active)
Cn1nc(CNS(=O)(=O)c2cccc(C(F)(F)F)c2)c2c1CCCC2	0.981 ± 0.052	0.98 ± 0.092	1.21 ± 0.13	0.987 ± 0.085	1.06 ± 0.15	1.05 ± 0.27	0.926 (active)
COc1ccc(C=CC(=O)Nc2sc(C(=O)OC(C)C)c(C)c2C(N)=O)cc1	0.846 ± 0.076	0.798 ± 0.045	0.958 ± 0.086	0.949 ± 0.043	1.44 ± 0.092	1.57 ± 0.17	1 (active)
COC(=O)N[C@H](C(=O)N1CCC[C@H]1c1ncc(-c2ccc(-c3ccc(-c4cnc([C@@H]5CCCN5C(=O)[C@@H](NC(=O)OC)C(C)C)[nH]4)cc3)cc2)[nH]1)C(C)C	0.724 ± 0.098	1.17 ± 0.46	1.22 ± 0.074	0.757 ± 0.12	1.52 ± 0.3	4.38 ± 1.3	0.987 (active)
Cc1ccc(-n2ncc3c(Nc4cccc(C)c4)ncnc32)cc1	0.987 ± 0.2	1.14 ± 0.098	1.02 ± 0.1	0.938 ± 0.05	1.09 ± 0.23	1.19 ± 0.15	0.995 (active)
CCN(CC)S(=O)(=O)c1ccc(C(=O)Nc2cc(C)nn2-c2nc(C)c(C)c(=O)[nH]2)cc1	0.153 ± 0.012	0.267 ± 0.065	0.434 ± 0.015	0.883 ± 0.05	0.957 ± 0.099	0.994 ± 0.086	0.99 (active)
CCOC(=O)C1=C(COCCN)NC(C)=C(C(=O)OC)C1c1ccccc1Cl (configuration not stated)	0.533 ± 0.055	0.899 ± 0.052	1.55 ± 0.14	1.58 ± 0.1	1.34 ± 0.12	1.13 ± 0.095	0.589 (inactive)
